Screening data (PubChem BioAssay)
The list is not random: actives were taken first. Their share in the collection is about 2.8%.
WRN helicase inh = inhibitors of human WRN helicase | Q14191 | WRN helicase unwinding, fluorescent forked duplex, kinetic | Potency, µM (series often up to 114 µM), inactives show at the highest dose activity change, negative = inhibition, hits mostly inhibitors | 360,000 compounds, 0.46% hits | AID 651768; also: potency is read from the fitted curve at half-maximal effect; % is scaled to controls: 0 for no effect and ±100 for the full control effect; nearly all actives have a fitted effect of over 55% in size
Target sequence (Q14191 whole entry, looked up): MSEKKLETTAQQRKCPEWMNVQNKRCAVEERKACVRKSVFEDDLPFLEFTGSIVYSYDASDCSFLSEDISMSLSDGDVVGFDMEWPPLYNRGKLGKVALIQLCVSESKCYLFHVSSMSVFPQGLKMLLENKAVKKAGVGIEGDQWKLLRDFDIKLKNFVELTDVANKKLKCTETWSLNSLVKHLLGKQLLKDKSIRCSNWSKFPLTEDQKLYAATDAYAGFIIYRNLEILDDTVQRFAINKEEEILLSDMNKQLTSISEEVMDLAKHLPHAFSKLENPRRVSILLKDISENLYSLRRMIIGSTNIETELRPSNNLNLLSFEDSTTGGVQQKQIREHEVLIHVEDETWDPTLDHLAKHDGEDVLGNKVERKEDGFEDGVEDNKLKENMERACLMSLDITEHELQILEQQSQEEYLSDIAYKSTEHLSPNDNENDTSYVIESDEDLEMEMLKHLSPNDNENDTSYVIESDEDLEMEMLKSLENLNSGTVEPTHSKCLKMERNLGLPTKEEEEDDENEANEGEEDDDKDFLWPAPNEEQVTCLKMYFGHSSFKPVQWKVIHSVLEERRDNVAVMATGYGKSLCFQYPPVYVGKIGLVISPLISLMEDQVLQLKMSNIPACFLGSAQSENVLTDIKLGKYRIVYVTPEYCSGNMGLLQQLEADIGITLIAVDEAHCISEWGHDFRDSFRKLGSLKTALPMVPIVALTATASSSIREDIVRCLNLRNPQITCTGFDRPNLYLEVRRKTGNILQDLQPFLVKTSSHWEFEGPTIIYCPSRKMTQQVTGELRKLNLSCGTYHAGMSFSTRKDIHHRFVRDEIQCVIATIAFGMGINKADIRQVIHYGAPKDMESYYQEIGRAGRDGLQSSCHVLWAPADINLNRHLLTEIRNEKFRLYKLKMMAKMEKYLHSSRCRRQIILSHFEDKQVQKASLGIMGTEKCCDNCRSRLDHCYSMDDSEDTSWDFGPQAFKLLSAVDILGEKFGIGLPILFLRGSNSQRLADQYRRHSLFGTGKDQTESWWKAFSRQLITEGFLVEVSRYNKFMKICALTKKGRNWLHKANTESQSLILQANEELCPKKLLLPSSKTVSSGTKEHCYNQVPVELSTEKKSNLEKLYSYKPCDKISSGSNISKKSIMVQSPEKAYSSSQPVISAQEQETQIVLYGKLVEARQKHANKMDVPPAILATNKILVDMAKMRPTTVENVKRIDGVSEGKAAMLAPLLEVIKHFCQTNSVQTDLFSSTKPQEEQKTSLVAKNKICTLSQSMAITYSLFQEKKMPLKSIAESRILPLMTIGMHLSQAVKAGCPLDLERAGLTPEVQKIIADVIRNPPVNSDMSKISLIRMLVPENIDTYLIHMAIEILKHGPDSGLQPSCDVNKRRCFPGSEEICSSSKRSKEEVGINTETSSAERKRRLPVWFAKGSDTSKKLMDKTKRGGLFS
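Primary qHTS, 1536-well format. 20 nM WRN + compound, 15 min RT; start with 100 nM forked fluorophore/quencher duplex, 2 mM ATP (final); kinetic read ex 525/em 598 nm.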
POLK inh = inhibitors of human DNA polymerase kappa | Q9UBT6 | purified Pol kappa, fluorescent DNA synthesis assay, 10 min | Potency, µM (doses to about 107 µM), inactives show at the highest dose activity, negative = inhibition, usual class: inhibitors | 400,000 compounds, 0.53% hits; also: potency is read from the fitted curve at half-maximal effect; % is scaled to controls: 0 for no effect and ±100 for the full control effect
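Activity was followed as the change in fluorescence between reads at 0 and 10 min after starting the reaction with 50 nM substrate. Beforehand, 10 nM polymerase had been preincubated with compound for 15 min at room temperature.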
Pol beta inh = blocks human DNA polymerase beta activity. AID 485314. P06746. Potency, µM (doses to about 114 µM), inactives show at the highest dose activity change, negative = inhibition, hits mostly inhibitors. 340,000 compounds, 1.3% hits. Pol beta primer extension/strand displacement, fluorescence kinetic; also: potency is read from the fitted curve at half-maximal effect; % is scaled to controls: 0 for no effect and ±100 for the full control effect
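10 nM enzyme + cpd, 15 min RT; start with substrate 50 nM final; read 0 min and after 10 min RT. Corrected, normalized data; 4-parameter Hill curve fit.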
Pol iota inh = DNA polymerase iota (human) inhibition; Q9UNA4; Pol iota fluorescent replication assay, 10 min; Potency, µM (doses to about 115 µM), for the others: at the top dose activity, negative = inhibition, usual class: inhibitors; 390,000 compounds, 1% hits; AID 588590; also: potency is read from the fitted curve at half-maximal effect
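Fluorescent replication assay read twice, at 0 min and 10 min after adding 50 nM (final) substrate. Enzyme (10 nM) and compounds were first incubated 15 min at room temperature; enzyme-free buffer wells were negative controls.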
PI5P4Ka inh = inhibitors of human PI5P4K alpha. P48426. PI5P4Kalpha enzyme, ADP-Glo luminescence, 60 min; stronger effect = lower value. max response, %. 330,000 compounds, 1.2% hits. AID 652105; active = max response of -50% or lower; inconclusive = between -30% and -50%; inactive = -30% or higher; also: value at the top dose of about 77 µM; % is scaled to controls: 0 for no effect and ±100 for the full control effect
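Human PI5P4Kalpha with substrate in 0.038 M HEPES pH 7.4, 0.28 mM EGTA, 0.1% CHAPS, 5% DMSO; reaction started with 5 microM ATP (final), 60 min at room temperature. ADP formed read by ADP-Glo luminescence.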
POLH inh = DNA polymerase eta (human) inhibition; AID 588591; 390,000 compounds, 1.2% hits; Potency, µM (titrated, usually from 114 µM), for the others: at the top dose activity change, negative = inhibition, usual class: inhibitors; recombinant Pol eta, fluorescent DNA replication assay; also: potency is read from the fitted curve at half-maximal effect; % is scaled to controls: 0 for no effect and ±100 for the full control effect
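Pol eta (10 nM) was preincubated with compounds for 15 min at room temperature, after which fluorescent replication substrate (50 nM final) was added to start the reaction. Fluorescence was read kinetically at 0 and 10 min.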
* = called active by the depositor; ? = inconclusive; / = no result shown; [ ] = remark or other dose. Unless noted, calls follow the shape of the dose curve; as a rule, active = well fitted curve in the direction sought with a large enough effect; inconclusive = small, poorly fitted or top-dose-only effect, or another doubt; inactive = no such curve, though single readings can be large; an effect the other way counts as inactive or inconclusive.

SMILES	WRN helicase inh	POLK inh	Pol beta inh	Pol iota inh	PI5P4Ka inh	POLH inh
Cc1sc2ncn(CC(=O)N3CCCC(C)C3)c(=O)c2c1S(=O)(=O)N1CCCCC1 (stereo unspecified)	1.5%	-5.9%	25.1%	5.1%	2.5	-10.5%
CC(=O)c1ccc(N2CCN(c3ccc(C(N)=O)cc3[N+](=O)[O-])CC2)cc1	-7.6%	0.7%	-8.5%	14.0%	0.1	-15.4%
CCN(CC)c1ccc(C=C2C(=O)OC(c3ccccc3)OC2=O)cc1 (stereo unspecified)	50.1µM*	-11.1%	11.7%	34.0%	-2.1	?
C=C1C(=O)C23C(O)C1CCC2C12CCCC(C)(COC(C)=O)C1C(O)C3(O)OC2 (stereo unspecified)	17.8µM*	-3.8%	/	-3.0%	-7.9	1.5%
COc1ccc2nc(N3CCCCC3)c(/C=C3\SC(=S)NC3=O)cc2c1	?	8.3%	-21.1%	-10.9%	?	35.5µM*
O=C(O)/C(=C\c1ccco1)NC(=O)c1ccc(Br)o1	-15.7%[11.6 µM]	-28.6%	/	?	-17.4	20µM*
Cc1ccn2c(=O)nc(SCC(=O)Nc3cccc4ccccc34)nc2c1	-2.5%[11.6 µM]	-9.5%	/	?	1.7	79.4µM*
CC(C)N(Cc1ccccc1)C(=O)COC(=O)c1cc(S(=O)(=O)N(C)C)ccc1N1CCCC1	-7.2%	-17.2%	/	-11.8%	10.5	-10.3%
O=C(O)/C=C/c1cn(-c2ccccc2)nc1-c1cccc([N+](=O)[O-])c1	-1.5%	2.0%	6.8%	22.2%	-3.4	-14.8%
O=[N+]([O-])c1ccc(Cn2cc(-c3cccc(C(F)(F)F)c3)nn2)cc1	-5.4%	?	-4.2%	89.1µM*	14.3	-8.7%
O=S(=O)(Nc1ccccc1)c1cccc2nsnc12	1.5%[11.6 µM]	?	5.2%	56.2µM*	?	?
COc1ccc(Br)cc1/C=C(\C(=O)O)c1ccc(S(=O)(=O)N2CCCC2)s1	?	?	/	?	-28.2	22.4µM*
Cc1cc(C(=O)COc2ccc3ccc(=O)oc3c2)c(C)n1Cc1cccs1	-8.2%	-18.6%	50.1µM*	-46.9%	-25.5	-17.6%
COc1ccc(C(=O)Nc2nc3c(s2)CCc2cc(OC)ccc2-3)cc1	/	-5.4%	-25.0%	29.1%	/	/
Cc1ccc(-n2nnnc2SCC(=O)NNC(=O)c2ccc([N+](=O)[O-])cc2)cc1	-12.5%[57.1 µM]	?	5.62µM*	?	-6.7	?
C=CCN1C(=O)/C(=N/n2cnnc2)c2ccccc21	-13.1%	-5.0%	3.1%	31.6µM*	-6.6	-13.1%
CCN(CC)C(=O)[C@H]1C[C@H](CC(=O)NCc2ccc(OC)c(OC)c2)C(=O)N2CCc3c([nH]c4cc(-c5ccco5)ccc34)[C@]12C	-9.1%[11.6 µM]	7.5%	/	?	4.6	-16.7%
Cc1ccc(C(=O)Oc2coc(CSc3nnc(NC(=O)C4CC4)s3)cc2=O)cc1	-19.8%	-14.2%	0.9%	?	6.0	?
COc1ccc(/C=N/Nc2ncnc3c2[nH]c2ccccc23)c(OC)c1OC	?	-18.9%	?	?	1.5	?
CN1/C(=C/c2cc[n+](C)c3ccccc23)C=Cc2ccccc21	28.2µM*	-17.1%	31.6µM*	27.4%	-17.4	-17.5%
CN(Cc1ccco1)c1ccnc(-c2cccnc2)n1	/	25.1µM*	/	/	/	/
CCOc1ccc(Br)cc1C(=S)N1CCCC1	3.5%	-3.2%	-0.3%	7.4%	0.5	-6.4%
COc1ccc(S(=O)(=O)c2nnn(-c3cc(Cl)c(OC)cc3OC)c2C)cc1	/	-12.1%	-0.2%	?	/	89.1µM*
Cn1cc(C(=O)N/N=C/C2=C(N3CCOCC3)C(=C/c3ccc([N+](=O)[O-])cc3)/CC2)ccc1=O	-14.1%[57.1 µM]	-33.5%	/	50.1µM*	?	?
c1ccc2nc(-c3cc4ccccc4s3)ccc2c1	/	-3.1%	/	4.6%	/	/
SMILES	WRN helicase inh	POLK inh	Pol beta inh	Pol iota inh	PI5P4Ka inh	POLH inh
CCC(C(=O)Nc1cc(-c2cn3cccnc3n2)ccc1C)c1ccccc1 (stereo unspecified)	/	-0.3%[60.1 µM]	39.8µM*	-23.4%	/	13.2%
NS(=O)(=O)c1ccc(S(=O)(=O)N2CCCC(c3ccccc3)C2)cc1 (stereo unspecified)	-2.7%	/	/	/	4.2	-1.7%
COc1ccc(/C=N/Nc2ccc(C(=O)O)cc2)c(OC)c1OC	5.1%	-9.7%	27.3%	4.2%	-3.9	-6.0%
CCOC(=O)/C=C/C(=O)N1CCc2ccccc21	-10.1%	-4.7%	30.1%	?	0.7	8.6%
O=C(NCC(c1cccnc1)N1CCN(Cc2ccccc2)CC1)C(=O)Nc1cccc(Cl)c1 (stereo unspecified)	/	0.4%	15.1%	4.6%	/	-1.3%
CCCc1nnc(NC(=S)Nc2ccccc2)s1	1.3%	-0.6%	1.4%	119.9%	4.0	-17.0%
Cc1cc(C)c2c(=O)[nH]c(SCC(=O)Nc3ccccc3)nc2n1	-13.5%	-10.4%	1.2%	-1.6%	-7.8	9.5%
Cc1c(Cl)cccc1-c1ccc(/C=N/n2cnnc2)o1	-6.5%	6.1%	0.3%	4.0%	-13.0	3.8%
CC(=O)C1=C(C)NC(SCC(=O)c2ccc(F)cc2)=C(C#N)C1CC(C)C (stereo unspecified)	-20.2%	-6.1%	5.0%	-0.5%	-57.0*	-22.2%
Cc1ccc(/C=C2\Oc3cc(OCC(=O)NN)ccc3C2=O)o1	-8.2%[11.6 µM]	-13.5%	0.0%	79.4µM*	-19.4	-18.8%
CN(C)/C=C/C(=O)c1ccc2noc(-c3cccc(F)c3)c2c1	-7.7%	3.5%	20.5%	-15.1%	-66.3*	-25.5%
COc1ccc(OCC(=O)Nc2cc3c(cc2C(=O)O)OCCCO3)cc1	3.6%	-12.7%	9.7%	11.6%	-11.9	-0.4%
C/C(=N\Nc1nc(-c2ccc(C)cc2C)cs1)c1cc2ccccc2oc1=O	-14.3%	-7.2%	22.4µM*	0.9%	-21.1	-9.0%
COC(=O)c1ccc(OC(=O)c2ccccn2)cc1	2.6%	-8.6%	?	17.8µM*	0.1	9.1%
O=C(Nc1c(-c2ccccc2)nc2ccccn12)c1ccccc1F	3.6%	-7.8%	-17.6%	4.9%	4.2	-14.7%
CC(=O)Sc1nc(-c2ccccc2)[nH]c1S(=O)(=O)c1ccc(C)cc1	?	7.8%	9.3%	76.7%	-80.6*	-18.5%
COc1ccc(CN(Cc2ccccc2)C(=O)c2ccc(NC(C)=O)cc2)cc1COc1ccc(NC(C)=O)cc1	/	-22.1%	/	25.8%	/	/
CN(Cc1ccccc1)C(=O)c1cccc(NC(=O)Cc2ccc(NC(=O)C3CCCN(C(=O)C4CCC4)C3)cc2)c1 (stereo unspecified)	7.0%	19.6%	/	-1.9%	-5.8	-17.7%
